From PubChem
KDM5B inh – blocks human KDM5B histone demethylase activity | Q9UGL1 | KDM5B demethylase, FDH-coupled NADH fluorescence (FDH is formaldehyde dehydrogenase) | Potency, µM (doses to about 57.7 µM), actives largely listed as inhibitors | 2.6% of 220,000 active; active = well fitted inhibition curve with a large enough effect; note: 0% is about no effect; nearly all actives have a fitted effect of over 70% in size
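Here, H3K4me3 peptide (12.5 µM in substrate mix) is demethylated by KDM5BΔAP, 200 nM final, after 10 min compound exposure. Formaldehyde product is coupled through FDH (0.25 U/mL in mix) to NADH fluorescence; 30-min ΔRFU feeds dose-response curves.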
* = called active by the depositor; i = inactive. The full list was thinned out, with hits kept by preference. Potency is the fitted concentration of half-maximal effect.

SMILES	KDM5B inh
COc1cccc(-c2ccnc3nc(Cc4ccc(F)cc4)nn23)c1	25.1µM*
Cn1c(=O)c2c(ncn2CCC(=O)Nc2ccccc2Cl)n(C)c1=O	i
CNC(=O)c1cc(-c2ccccc2OC)cc2c1OCCN2Cc1cccnc1	28.2µM*
COc1ccc2c(ccn2CCC(=O)Nc2ccc3c(c2)C(=O)N2CCC[C@H]2C(=O)N3)c1	i
NC1CCC(n2cc(C(=O)N3CCC(Nc4ccccn4)CC3)nn2)CC1 (stereo not given)	i
C[S+](=O)([O-])c1ccc(-c2cc3c(cn2)CN(CCc2ccccc2)CCN3)cc1	39.8µM*
CCOC(=O)c1cccc(NC(=O)N2CC[C@@H](CC(=O)NC3CC3)[C@@H](CC)C2)c1	i
O=C(Cc1c[nH]c2ncc(-c3ccccc3)cc12)Nc1ccc(N2CCOCC2)cc1	i
CCCNC(=O)N1CCN(Cc2c(C)noc2C)CC1	i
CN(Cc1cccc(C(F)(F)F)c1)C(=O)c1ccccc1F	i
CN1CCN(c2ccc3ncn(-c4cccnc4)c(=O)c3n2)CC1	35.5µM*
COc1ccc(-c2ccc3nnc(CNC(=O)COc4cccc(C)c4)n3n2)cc1	25.1µM*
Cc1noc(C)c1-c1cc2cc(CN(C)C)oc2c(Nc2cccc([S+](C)(=O)[O-])c2)n1	31.6µM*
CC(C)n1nc(C(=O)Nc2ccc(F)c(F)c2)c2ccccc2c1=O	i
O=C1NC2(CCN(Cc3cccnc3)CC2)Oc2ccccc21	i
c1ccc2oc(-c3ccnc4nc(C5CCC5)nn34)cc2c1	11.2µM*
N#Cc1ccccc1COc1ccccc1C(N)=O	i
COc1ccc(S(=O)(=O)NC2CC2)cc1NC(=O)c1n[nH]c(=O)c2ccccc12	i
Cc1nn2c(c1-c1ccccc1C(C)C)N(C(=O)Cc1ccc(O)cc1)CCC2	i
O=C(COc1ccc2c(=O)c(-c3ccccc3)coc2c1)N1CCN(c2ccccc2)CC1	i
Cc1ccc(NC(=O)Cn2ccn3nc(-c4ccc(F)cc4)c(CO)c3c2=O)cc1	22.4µM*
CC(C(=O)NC(=O)NC1CC1)N(C)Cc1ccc(Br)cc1 (stereo not given)	i
COc1ccc(-c2cc3ccc(OS(C)(=O)=O)cc3oc2=O)c(OC)c1	i
CC(C)c1nnc(NC(=O)c2cccc3ncccc23)s1	i
Cc1cccc(OCC(O)CN2CCCN(c3ccc(C(F)(F)F)cn3)CC2)c1 (stereo not given)	i
SMILES	KDM5B inh
CNC(=O)c1ccc2cncn2c1	31.6µM*
c1cncc(-c2cnc3n[nH]c(-c4ccc5c(c4)OCO5)c3n2)c1	i
COc1ccc(CCC(=O)NC2CC(=O)N(c3ccccc3)C2)cc1 (stereo not given)	i
Cc1oc(-c2nc(C#N)c(N3CCOCC3)o2)cc1S(=O)(=O)N(C)C	i
Cc1ccc(C(=O)N[C@@H]2CN(c3ccncn3)C[C@H]2CN(C)C)s1	i
COC(=O)CCc1sc(Nc2ccc(F)c(F)c2F)nc1-c1ccc(OC)cc1	i
Cc1cccc(C(=O)NCCC(=O)NCC2CCCCC2)c1	i
O=C(N[C@H](Cc1ccncc1)C1CC(O)C1)c1cccn2cnnc12 (stereo not given in full)	22.4µM*
CN(C)c1ccc(-c2ccnc(N[C@H]3CO[C@H]4[C@@H]3OC[C@H]4OC(=O)Nc3cccc(C#N)c3)n2)cc1	i
CCC(C)c1ccccc1NC(=O)Cn1cnc2c1c(=O)n(C)c(=O)n2C (stereo not given)	i
Cc1occc1-c1nc(-c2cccc(Br)c2)no1	i
Cc1ccc(C(=O)COC(=O)c2cccc(C)c2C)cc1	i
O=C(Nc1cccc(OC(F)(F)F)c1)[C@@H]1COCC(=O)N1Cc1ccc(F)cc1	i
Cc1ccc(NC(=O)Nc2ccc(C)n(CC(=O)NC(C)c3cccnc3)c2=O)cc1 (stereo not given)	i
N#Cc1ccc(CN2CCn3c(nnc3-c3ccc(Cl)cc3)C2)cc1	i
O=C(Nc1ccc(Br)cn1)c1cc(-c2ccccc2)on1	i
O=C(Nc1ccc(=O)n2c1[C@@H]1C[C@@H](CN(C(=O)Nc3ccc(F)cc3)C1)C2)NC1CCCCC1	20µM*
Cn1c(CNC(=O)c2cc3c(s2)CN(C2CC2)C3)nc2ccccc21	12.6µM*
Cc1nc2ccccc2nc1SCC(=O)NC1CCCCC1	i
Cc1cc(C(=O)N[C@@H]2CN(Cc3cccnc3)C[C@H]2CN(C)C)n(C)n1	i
Cc1c(C(=O)NC(c2ccc(F)cc2)c2nccn2C)oc2ccc(F)cc12 (stereo not given)	i
Cc1ccc(C(O)Cn2ccn3nc(-c4ccc(F)cc4)cc3c2=O)cc1C (stereo not given)	i
CC1CCN(Cc2ccc(C(=O)N[C@@H]3CCNC[C@H]3O)o2)CC1	i
Cc1cc(C(=O)CN2C(=O)NC(Cc3c[nH]c4ccccc34)C2=O)c(C)n1C1CC1 (stereo not given)	i
Cn1cc(-c2cc(C(F)F)c3c(C4CC4)nn(CC(=O)O)c3n2)cn1	i
CCN(CC)S(=O)(=O)c1cccc(NC(=O)Cc2ccc(Cl)cc2Cl)c1	i
CCc1nc2nccc(-c3cc4ccccc4o3)n2n1	i
CCOc1ccc(CNC(=O)C2CCN(c3nc4ccccc4o3)CC2)cc1	i
COC(=O)c1ccccc1NC(=O)CN(c1cccc(C)c1C)S(C)(=O)=O	i
Cc1ccc(C(=O)N2CCC3(CC(Cc4ccccc4)=NO3)C2)cc1 (stereo not given)	i
